Compounds without any hit were thinned out: in the full panel of roughly 79,000, 15% have a hit. A number with no mark means an inactive call. Active and inactive are the calls of the source. Cut-off read from the data, not from the text of the source: active = growth inhibition above about 70%; inactive = the rest.
Key:
[1] = NCI Yeast Anticancer Drug Screen. Data for the rad50 strain (AID 155);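 note: 0% = growth of vehicle-only cultures of the same strain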; settings: S. cerevisiae rad50 strain growth inhibition, hits give high values
In short: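 Cells are treated with compound, grown, and their growth is then scored against vehicle-only cultures of the same repair-deficient yeast strain.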

[2] = NCI Yeast Anticancer Drug Screen. Data for the mec2-1 strain (AID 157); settings: S. cerevisiae mec2-1 strain, hits give high values
In short: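 Strain: mec2-1 (DNA repair/cell cycle alteration). Compound exposure, then growth measured; inhibition expressed relative to vehicle.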

[3] = NCI Yeast Anticancer Drug Screen. Data for the sgs1 mgt1 strain (AID 161);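 note: 0% = growth of cultures given vehicle only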; settings: S. cerevisiae sgs1 mgt1 strain, hits give high values
In short: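 Inhibition of yeast growth, normalised to vehicle-treated controls, is reported for a strain bearing genetic alterations in DNA damage repair.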

[4] = NCI Yeast Anticancer Drug Screen. Data for the cln2 rad14 strain (AID 165);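 note: 0% = growth equal to vehicle treated cultures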; settings: S. cerevisiae cln2 rad14 strain, hits give high values
In short: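 Compounds are applied to the cln2 rad14 yeast strain, and growth is then compared with that of vehicle-treated cultures to give inhibition.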

[5] = NCI Yeast Anticancer Drug Screen. Data for the bub3 strain (AID 167); settings: S. cerevisiae bub3 mutant strain, hits give high values
In short: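 Part of a panel of yeast mutants defective in DNA damage repair or cell cycle regulation. Each strain is grown with compound, and inhibition is calculated relative to solvent-treated cultures.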

[6] = NCI Yeast Anticancer Drug Screen. Data for the mlh1 rad18 strain (AID 175); settings: S. cerevisiae mlh1 rad18 strain growth inhibition, hits give high values
In short: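 Read-out is yeast growth inhibition, calculated against vehicle-only controls. The compound was applied to a strain engineered with DNA damage repair alterations.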

[7] = at 5.0 µM (retest, dose inferred, filed as 0.5)
[8] = at 50.0 µM (retest, dose inferred, filed as 5.0)

| Structure (SMILES) | growth inhibition [1, 7] | growth inhibition [1, 8] | growth inhibition ([1]; at 50.0 µM) | growth inhibition [2, 7] | growth inhibition [2, 8] | growth inhibition ([2]; at 50.0 µM) | growth inhibition [3, 7] | growth inhibition [3, 8] | growth inhibition ([3]; at 50.0 µM) | growth inhibition [4, 7] | growth inhibition [4, 8] | growth inhibition ([4]; at 50.0 µM) | growth inhibition [5, 7] | growth inhibition [5, 8] | growth inhibition ([5]; at 50.0 µM) | growth inhibition [6, 7] | growth inhibition [6, 8] | growth inhibition ([6]; at 50.0 µM) |
| --- | --- | --- | --- | --- | --- | --- | --- | --- | --- | --- | --- | --- | --- | --- | --- | --- | --- | --- |
| C[C@]12CC[C@@H]3c4cc(OCC(F)(F)F)c(O)cc4CC[C@H]3[C@@H]1CC[C@@H]2O | -3% | 97% (active) | 98.6% (active) | -5% | 99% (active) | 98.5% (active) | 10% | 99% (active) | 98.8% (active) | -13% | 97% (active) | 98.2% (active) | 5% | 99% (active) | 98.8% (active) | -6% | 98% (active) | 98.6% (active) |
| CCCC/C=C1\CCC(CN2CCCCC2)C1=O (configuration not stated) | 44% | 70% (active) | 89.2% (active) | 40% | 60% | 69.8% | 75% (active) | 96% (active) | 85.3% (active) | 59% | 75% (active) | 77.2% (active) | 84% (active) | 98% (active) | 67.2% | 56% | 83% (active) | 88% (active) |
| C/C(=N/O)c1cccc(C(F)(F)F)c1 | -150% | -146% | 7.15% | -50% | -58% | 14.3% | -64% | -63% | -6.55% | -63% | -84% | 35.6% | -66% | -92% | 34.6% | -128% | -127% | 19.2% |
| Cc1ccccc1SCc1nc2ccccc2c(C)[n+]1[O-] | -3% | 73% (active) | 35.5% | 4% | 63% | 45.2% | 9% | 68% | 58.7% | -1% | 44% | 35% | -1% | 69% | 59% | 42% | 89% (active) | 59.9% |
| O=c1[nH]c2c([N+](=O)[O-])cc(Cl)cc2nc1/C=C(\O)c1ccc2ccccc2c1 | -4% | 95% (active) | 74.3% (active) | 7% | 98% (active) | 72.9% (active) | -8% | 95% (active) | 90.1% (active) | 6% | 94% (active) | 49.1% | -9% | 97% (active) | 70% (active) | 25% | 96% (active) | 71.5% (active) |
| Cc1c(Cl)cc2[nH]c(C(F)(F)F)nc2c1Cl | 3% | 66% | 63% | 8% | 76% (active) | 75.2% (active) | 3% | 79% (active) | 71.2% (active) | 10% | 71% (active) | 65.1% | 2% | 56% | 41.5% | 3% | 72% (active) | 70.5% (active) |
| COC(=O)C1(Cc2ccc3c(c2)CCC3)Cc2ccccc2C1O (configuration not stated) | -3% | 99% (active) | 76.5% (active) | -40% | 99% (active) | 84.1% (active) | -44% | 99% (active) | 86.2% (active) | 1% | 99% (active) | 89.8% (active) | -14% | 99% (active) | 89.6% (active) | -21% | 99% (active) | 91% (active) |
| COc1ccc2c(c1)C(=O)C[C@@H]1[C@](C)(C#N)CCC[C@]21C | 3% | 31% | 47.1% | 3% | 2% | -4.95% | 3% | 19% | 33.4% | 5% | 10% | -2.7% | 5% | 34% | 69.8% | 7% | 13% | 47.7% |
| Sc1ccccc1C1N(Cc2ccc(Cl)cc2)CCCN1Cc1ccc(Cl)cc1 | 98% (active) | 42% | 79.2% (active) | 100% (active) | 69% | 55.6% | 99% (active) | 84% (active) | 86.8% (active) | 99% (active) | 39% | 64% | 99% (active) | 63% | 81.8% (active) | 99% (active) | 73% (active) | 79.6% (active) |
| CC1(C)CCC2(CC1)CC(=O)OC(=O)C2 | -159% | -162% | -3.9% | -50% | -54% | 18.5% | -64% | -62% | 6.6% | -59% | -59% | 27.8% | -71% | -82% | -3.4% | -145% | -117% | 3.95% |
| CC(C(=O)N1C(=O)N(C(=O)C(C)C(O)c2ccccc2)C(c2ccccc2)C1c1ccccc1)C(O)c1ccccc1 (configuration not stated) | 3% | 91% (active) | 89.2% (active) | -10% | 92% (active) | 91.5% (active) | -9% | 91% (active) | 91.9% (active) | 29% | 89% (active) | 90.1% (active) | -18% | 96% (active) | 88.2% (active) | 23% | 91% (active) | 91.3% (active) |
| O=C1c2ccccc2-c2cc([N+](=O)[O-])c([N+](=O)[O-])cc21 | 16% | 99% (active) | 93.2% (active) | 19% | 45% | 98.6% (active) | 21% | 99% (active) | 96% (active) | -15% | 90% (active) | 90% (active) | 7% | 99% (active) | 98.7% (active) | 5% | 98% (active) | 98.3% (active) |
| CCOC(=O)c1ccc(NC(=O)O/N=C(/Cl)CC)cc1 | 4% | 83% (active) | 67% | -7% | 71% (active) | 78.5% (active) | -26% | 75% (active) | 80.1% (active) | 35% | 51% | 64.8% | -40% | 51% | 63.8% | 8% | 86% (active) | 69.7% |
| Nc1ncnc2nc[nH]c12.[Ag] | 98% (active) | 99% (active) | 99.3% (active) | 99% (active) | 100% (active) | 99.7% (active) | 97% (active) | 99% (active) | 99.7% (active) | 99% (active) | 99% (active) | 98.5% (active) | 99% (active) | 99% (active) | 99.5% (active) | 97% (active) | 99% (active) | 99.7% (active) |
| N#Cc1cc2c(cc1Cl)Sc1nccn1S2(=O)=O | 5% | 36% | 28.4% | 6% | 52% | 34.7% | 19% | 63% | 43.7% | -1% | 17% | 39.2% | 10% | 90% (active) | 76.7% (active) | 2% | 62% | 64% |
| O=C/C=C/c1cc([N+](=O)[O-])ccc1Cl | -138% | 77% (active) | 81.5% (active) | -47% | 79% (active) | 79.5% (active) | -59% | 83% (active) | 57.4% | -55% | 46% | 46.1% | -80% | 65% | 79.2% (active) | -137% | 86% (active) | 93.3% (active) |
| CN(C)C1CCC2C(=C1OC(=O)c1ccccc1)C=Cc1ccccc12 (configuration not stated) | -1% | 11% | 25% | 2% | 16% | 13.4% | 13% | 38% | 31.9% | 4% | 7% | -1.4% | 0% | 12% | 22.9% | 21% | 53% | 67.5% |
| O=C(CC[P+](c1ccccc1)(c1ccccc1)c1ccccc1)c1ccccc1 | 10% | 78% (active) | 94.8% (active) | 6% | 92% (active) | 94.8% (active) | 4% | 74% (active) | 86.2% (active) | -3% | 71% (active) | 95.6% (active) | 7% | 79% (active) | 94.8% (active) | 3% | 84% (active) | 93.1% (active) |
| O=C(/C=C(/Nc1ccccc1)C(=O)c1ccccc1)c1ccccc1 | 3% | 77% (active) | 30.6% | 9% | 96% (active) | 37.2% | 8% | 90% (active) | 68.8% | 0% | 39% | -5.1% | 13% | 33% | 74% (active) | 6% | 91% (active) | 37.7% |
